Values joined by “and” are separate entries in the source; they are usually repeats but may differ in a detail not shown here. Equal values may be shown once. Inconclusive results are not listed. Where a call stands in place of a potency, no number is given. Unmarked numbers belong to inactive results. Active and inactive are the calls of the source. The call rests on the fitted dose curve; in most records, active means well fitted curve in the direction sought with a large enough effect; inconclusive means small, poorly fitted or top-dose-only effect, or another doubt; inactive means no such curve, though single readings can be large; an effect the other way counts as inactive or inconclusive.
Key:
KB-3-1 = assay: Cytotoxic Profiling of Annotated Libraries Using Quantitative High-Throughput Screening (AID 1296008); conditions: Five cell lines viability, CellTiter-Glo ATP luminescence, 48-72 h; max response: active compounds read low; further: nearly all actives have a fitted effect of over 60% in size; further: potency means the concentration at half of the fitted maximal effect
Outline: (§1)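 Cytotoxicity was measured as CellTiter-Glo ATP luminescence, read after 10 min at room temperature. Compound treatment of the cells lasted 48 or 72 hr at 37 degrees Celsius in a qHTS format.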

NIH3T3 [1] = assay: as above; conditions: Five cell lines viability, CellTiter-Glo ATP luminescence, 48-72 h; max response: active compounds read low
Outline: as §1

HEK293T [2] = assay: qHTS assay to identify novel small-molecules to repurpose for Merkel cell carcinoma treatment (AID 1296009); conditions: MCC and control cell lines, CellTiter-Glo viability, 72 h; at 44.8 µM (top of the series) unless noted; further: nearly all actives have a fitted effect of over 60% in size; further: potency means the concentration at half of the fitted maximal effect
Outline: (§2)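 72 hr, 37 degree celsius; NPC 8-pt / MIPE 11-pt dose response; compound pinned in DMSO; CellTiter-Glo, 10 min RT, luminescence; normalized to no-cell and DMSO controls.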

MCC-13 = assay: as above; conditions: MCC and control cell lines, CellTiter-Glo viability, 72 h; series mostly up to 46 µM
Outline: as §2

MCC-26 = assay: as above; conditions: MCC and control cell lines, CellTiter-Glo viability, 72 h; series mostly up to 46 µM
Outline: as §2

MKL-1 = assay: as above; conditions: MCC and control cell lines, CellTiter-Glo viability, 72 h; series mostly up to 46 µM
Outline: as §2

MKL-2 = assay: as above; conditions: MCC and control cell lines, CellTiter-Glo viability, 72 h; series mostly up to 46 µM
Outline: as §2

UISO = assay: as above; conditions: MCC and control cell lines, CellTiter-Glo viability, 72 h; series mostly up to 46 µM
Outline: as §2

WaGa = assay: as above; conditions: MCC and control cell lines, CellTiter-Glo viability, 72 h; series mostly up to 46 µM
Outline: as §2

HACAT = assay: as above; conditions: MCC and control cell lines, CellTiter-Glo viability, 72 h; at 44.8 µM (top of the series) unless noted
Outline: as §2

CAOV3 = assay: Primary qHTS to identify gynecologic anti-cancer compounds using libraries of approved drugs and bioactive compounds (AID 1345084); conditions: Gynecologic cancer cell panel viability, ATPlite luminescence, 48 h; series mostly up to 57.5 µM; further: nearly all actives have a fitted effect of over 55% in size
Outline: (§3)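 Five-concentration response, 48 h; readout is ATP-driven luciferase luminescence.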

CASKI = assay: as above; conditions: Gynecologic cancer cell panel viability, ATPlite luminescence, 48 h; series mostly up to 57.5 µM
Outline: as §3

Es-2 = assay: as above; conditions: Gynecologic cancer cell panel viability, ATPlite luminescence, 48 h; series mostly up to 57.5 µM
Outline: as §3

HeLa = assay: as above; conditions: Gynecologic cancer cell panel viability, ATPlite luminescence, 48 h; series mostly up to 57.5 µM
Outline: as §3

Hek293T [3] = assay: as above; conditions: Gynecologic cancer cell panel viability, ATPlite luminescence, 48 h, control line for the selectivity index; series mostly up to 57.5 µM
Outline: as §3

PA-1 = assay: as above; conditions: Gynecologic cancer cell panel viability, ATPlite luminescence, 48 h; series mostly up to 57.5 µM
Outline: as §3

NIH3T3 [4] = assay: qHTS assay to identify novel small-molecules to repurpose for Merkel cell carcinoma treatment (AID 1296009); conditions: MCC and control cell lines, CellTiter-Glo viability, 72 h; series mostly up to 44.8 µM; further: nearly all actives have a fitted effect of over 60% in size; further: potency means the concentration at half of the fitted maximal effect
Outline: as §2

Structure (SMILES): CCOC(=O)[C@H]1O[C@H]1C(=O)N[C@@H](CC(C)C)C(=O)NCCC(C)C
- max response (KB-3-1): 0.158%
- max response (NIH3T3 [1]): 1.05%
- outcome (HEK293T [2]): inactive
- Potency (MCC-13): inactive
- Potency (MCC-26): inactive
- Potency (MKL-1): inactive
- Potency (MKL-2): inactive
- Potency (UISO): inactive
- Potency (WaGa): inactive

Structure (SMILES): CC[C@@H]([C@H](C)O)n1ncn(-c2ccc(N3CCN(c4ccc(OCC5CO[C@@](Cn6cncn6)(c6ccc(F)cc6F)C5)cc4)CC3)cc2)c1=O (stereo not given in full)
- max response (KB-3-1): -2.24%
- max response (NIH3T3 [1]): -23.9%
- Potency (MCC-13): inactive
- Potency (MCC-26): inactive
- Potency (MKL-1): inactive
- Potency (MKL-2): inactive
- Potency (UISO): inactive
- Potency (WaGa): inactive

Structure (SMILES): CNC(=O)c1cc(Oc2ccc(NC(=O)Nc3ccc(Cl)c(C(F)(F)F)c3)c(F)c2)ccn1
- max response (KB-3-1): 1.15%
- max response (NIH3T3 [1]): -27%
- outcome (HACAT): inactive
- Potency (MKL-2): 16.6 µM (active)
- Potency (UISO): 5.9 µM (active)
- Potency (WaGa): 18.7 µM (active)
- Potency (CAOV3): inactive
- Potency (CASKI): inactive
- Potency (Es-2): inactive
- Potency (HeLa): inactive
- Potency (Hek293T [3]): inactive
- Potency (PA-1): inactive

Structure (SMILES): OCCn1cc(-c2ccc3c(c2)CCC3=NO)c(-c2ccncc2)n1
- max response (KB-3-1): -5.13%
- max response (NIH3T3 [1]): -8.29%
- Potency (MCC-13): inactive
- Potency (MCC-26): inactive
- Potency (MKL-1): inactive
- Potency (MKL-2): inactive
- Potency (UISO): inactive
- Potency (WaGa): inactive

Structure (SMILES): Cc1cc(CS(=O)(=O)c2ccccc2)cc(OCc2ccc(CN3CCC[C@H]3CO)cc2)c1
- Potency (KB-3-1): 3.72 µM (active)
- Potency (NIH3T3 [1]): 2.96 µM (active)
- Potency (MCC-13): inactive
- Potency (MCC-26): inactive
- Potency (MKL-1): inactive
- Potency (MKL-2): inactive
- Potency (UISO): inactive
- Potency (WaGa): inactive

Structure (SMILES): COc1cc2c(cc1OC)[C@@H]1Cc3ccc(OC)c(OC)c3CN1CC2
- max response (KB-3-1): -25.3%
- max response (NIH3T3 [1]): -3.25%
- Potency (MCC-13): inactive
- Potency (MCC-26): inactive
- Potency (MKL-1): inactive
- Potency (MKL-2): 18.7 µM (active)
- Potency (UISO): inactive

Structure (SMILES): CCCCOCCOc1nc(-c2ccc(C(=O)O)c(F)c2)sc1C
- max response (KB-3-1): -5.21%
- max response (NIH3T3 [1]): -20.6%
- Potency (MCC-13): inactive
- Potency (MCC-26): inactive
- Potency (MKL-1): inactive
- Potency (MKL-2): inactive
- Potency (UISO): inactive
- Potency (WaGa): inactive

Structure (SMILES): CN1CCN2c3ncccc3Cc3ccccc3C2C1 (stereo not given)
- max response (KB-3-1): -7.74% and 1.92%
- outcome (NIH3T3 [1]): inactive
- Potency (MCC-13): inactive
- Potency (MCC-26): inactive
- Potency (MKL-1): inactive
- Potency (MKL-2): inactive
- Potency (NIH3T3 [4]): inactive
- Potency (UISO): inactive
- Potency (WaGa): inactive

Structure (SMILES): CC(C)CN(C[C@H](O)[C@H](Cc1ccccc1)NC(=O)O[C@H]1CCOC1)S(=O)(=O)c1ccc(N)cc1
- outcome (KB-3-1): inactive
- max response (NIH3T3 [1]): 1.75%
- Potency (MCC-13): inactive
- Potency (MCC-26): inactive
- Potency (MKL-1): inactive
- Potency (MKL-2): inactive
- Potency (UISO): inactive
- Potency (WaGa): inactive

Structure (SMILES): COc1cccc(OC)c1-c1cc(C(=O)NC2(C(=O)O)C3CC4CC(C3)CC2C4)nn1-c1ccnc2cc(Cl)ccc12 (stereo not given)
- outcome (KB-3-1): inactive
- outcome (NIH3T3 [1]): inactive
- Potency (MCC-13): inactive
- Potency (MCC-26): inactive
- Potency (MKL-1): inactive
- Potency (MKL-2): inactive
- Potency (NIH3T3 [4]): inactive
- Potency (UISO): inactive
- Potency (WaGa): inactive

Structure (SMILES): Cc1ccc(S(=O)(=O)Nc2nc3ccccc3nc2Nc2ccc3nsnc3c2)cc1
- outcome (KB-3-1): inactive
- max response (NIH3T3 [1]): -28.1%
- Potency (MCC-13): inactive
- Potency (MCC-26): inactive
- Potency (MKL-1): 1.82 µM (active)
- Potency (MKL-2): inactive
- Potency (UISO): 5.12 µM (active)

Structure (SMILES): Oc1cc(O)cc(C=Cc2ccc(O)c(O)c2)c1
- max response (KB-3-1): -8.49%
- max response (NIH3T3 [1]): 3.17%
- outcome (HEK293T [2]): inactive
- Potency (MCC-13): inactive
- Potency (WaGa): 18.7 µM (active)

Structure (SMILES): COc1cc(C=CC(=O)O)ccc1O
- max response (KB-3-1): 4.21%
- outcome (NIH3T3 [1]): inactive
- Potency (MCC-13): inactive
- Potency (MCC-26): inactive
- Potency (MKL-1): inactive
- Potency (MKL-2): inactive
- Potency (NIH3T3 [4]): inactive
- Potency (UISO): inactive
- Potency (WaGa): inactive

Structure (SMILES): O=C(O)c1nc(=O)[nH]c(=O)[nH]1
- max response (KB-3-1): 13.7% and 2.52%
- max response (NIH3T3 [1]): 0.163%
- Potency (MCC-13): inactive
- Potency (MCC-26): inactive
- Potency (MKL-1): inactive
- Potency (MKL-2): inactive
- Potency (UISO): inactive
- Potency (WaGa): inactive

Structure (SMILES): CC(C)c1onc(-c2c(Cl)cccc2Cl)c1COc1ccc(C=Cc2cccc(C(=O)O)c2)c(Cl)c1
- max response (KB-3-1): 6.78%
- max response (NIH3T3 [1]): 4.7%
- Potency (MCC-13): inactive
- Potency (MCC-26): inactive
- Potency (MKL-1): inactive
- Potency (MKL-2): inactive
- Potency (UISO): inactive
- Potency (WaGa): inactive

Structure (SMILES): C[C@H]1COC2=C1C(=O)C(=O)c1c2ccc2c1CCCC2(C)C
- max response (KB-3-1): -1.52%
- outcome (NIH3T3 [1]): inactive
- Potency (MCC-13): inactive
- Potency (MCC-26): inactive
- Potency (MKL-1): inactive
- Potency (MKL-2): inactive
- Potency (NIH3T3 [4]): inactive
- Potency (UISO): inactive
- Potency (WaGa): inactive

Structure (SMILES): COc1cc(Cl)cn2c(-c3cccc(NC4CNC4)n3)cnc12
- max response (KB-3-1): -0.178%
- max response (NIH3T3 [1]): 4.3%
- Potency (MCC-13): inactive
- Potency (MCC-26): inactive
- Potency (MKL-1): inactive
- Potency (MKL-2): inactive
- Potency (UISO): inactive
- Potency (WaGa): inactive

From PubChem BioAssay (NCATS)
